{"source": "the supplement of paper PMC7366291", "conditions_in_all_cases": "25 µM; exposure: 24-48 hpf", "key": {"[1]": {"tested_on": "Danio rerio Tg(wt1b:EGFP) embryo, pronephros", "assay": "glomerular separation, fold change vs DMSO control; higher = glomeruli further apart (abnormal)", "summary_of_the_method": "(§1)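 Dechorionated Tg(wt1b:EGFP) zebrafish embryos were kept from 24 to 48 hpf at 28.5°C in HEPES-buffered E3 containing 0.003% PTU, 0.5% DMSO and 25 μM compound. The pronephroi were then imaged from the dorsal side in agarose-filled 96-well plates at 470 nm with 10 z-slices, and 16 reference points were placed by hand on maximum projections in Fiji so that a macro could calculate distances and angles. Values lying more than 2 SD from the mean of a feature were discarded. Every feature is given as a fold change against the mean of DMSO-treated embryos from the same day.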"}, "[2]": {"tested_on": "Danio rerio Tg(wt1b:EGFP) embryo, pronephros", "assay": "glomerular width (mean of left and right), fold change vs DMSO control; higher = wider glomerulus", "summary_of_the_method": "as §1"}, "[3]": {"tested_on": "Danio rerio Tg(wt1b:EGFP) embryo, pronephros", "assay": "fraction of imaged embryos annotated as normal kidney; higher = less nephrotoxic; extreme values may be limits of the assay", "summary_of_the_method": "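Tricaine-anaesthetised Tg(wt1b:EGFP) zebrafish larvae were oriented dorsally in agarose-filled 96-well plates, and their pronephroi were recorded by widefield fluorescence at 470 nm in 10 z-slices. Before this, the dechorionated embryos had been exposed in 12-well plates to 25 μM compound in 0.5% DMSO and 5 mM HEPES-buffered E3 with 0.003% PTU, from 24 to 48 hpf at 28.5°C. Maximum projections were annotated manually for each embryo, and the read-out is the fraction per treatment classed as normal kidney.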"}, "[4]": {"tested_on": "Danio rerio Tg(wt1b:EGFP) embryo, pronephros", "assay": "pronephric angle neck segment to proximal convoluted tubule (mean of left and right), fold change vs DMSO control; higher = larger pronephric angle", "summary_of_the_method": "as §1"}}, "note": "Counter-ions that a name gives are not always drawn. ± gives the standard deviation or the standard deviation of the averaged measurements."}
{"compound": "CC(=O)/N=c1/sc(S(N)(=O)=O)nn1C", "note": "[Methazolamide]", "values": [{"measurement": "glomerular separation", "setting": "[1]", "result": "0.898 ± 0.5"}, {"measurement": "glomerular width", "setting": "[2]", "result": "1.14 ± 0.06"}, {"measurement": "fraction of imaged embryos annotated as normal kidney", "setting": "[3]", "result": 0.636}, {"measurement": "pronephric angle neck segment", "setting": "[4]", "result": "1.02 ± 0.014"}]}
{"compound": "CCn1cc(C(=O)O)c(=O)c2cnc(N3CCCC3)nc21", "note": "[Piromidic acid]", "values": [{"measurement": "glomerular separation", "setting": "[1]", "result": "0.725 ± 0.31"}, {"measurement": "glomerular width", "setting": "[2]", "result": "0.909 ± 0.021"}, {"measurement": "fraction of imaged embryos annotated as normal kidney", "setting": "[3]", "result": 0.9}, {"measurement": "pronephric angle neck segment", "setting": "[4]", "result": "1 ± 0.008"}]}
{"compound": "CC1(C)S[C@@H]2[C@H](NC(=O)Cc3ccccc3)C(=O)N2[C@H]1C(=O)O", "note": "[Benzylpenicillin sodium]", "values": [{"measurement": "glomerular separation", "setting": "[1]", "result": "0.915 ± 0.33"}, {"measurement": "glomerular width", "setting": "[2]", "result": "1.02 ± 0.014"}, {"measurement": "fraction of imaged embryos annotated as normal kidney", "setting": "[3]", "result": 0.833}, {"measurement": "pronephric angle neck segment", "setting": "[4]", "result": "1.017 ± 0.0055"}]}
{"compound": "CC(CN(C)C)C(C)(O)Cc1ccc(Cl)cc1", "note": "(stereo unspecified) [Clobutinol hydrochloride]", "values": [{"measurement": "glomerular separation", "setting": "[1]", "result": "1.4 ± 0.46"}, {"measurement": "glomerular width", "setting": "[2]", "result": "0.945 ± 0.026"}, {"measurement": "fraction of imaged embryos annotated as normal kidney", "setting": "[3]", "result": 0.75}, {"measurement": "pronephric angle neck segment", "setting": "[4]", "result": "0.979 ± 0.034"}]}
{"compound": "CC(C)NCC(O)c1ccc2ccccc2c1", "note": "(stereo unspecified) [Pronethalol hydrochloride]", "values": [{"measurement": "glomerular separation", "setting": "[1]", "result": "0.915 ± 0.49"}, {"measurement": "glomerular width", "setting": "[2]", "result": "0.96 ± 0.036"}, {"measurement": "fraction of imaged embryos annotated as normal kidney", "setting": "[3]", "result": 0.833}, {"measurement": "pronephric angle neck segment", "setting": "[4]", "result": "1.03 ± 0.06"}]}
{"compound": "CC(C)C(=O)OCC(=O)[C@@]12O[C@H](C3CCCCC3)O[C@@H]1C[C@H]1[C@@H]3CCC4=CC(=O)C=C[C@]4(C)[C@H]3[C@@H](O)C[C@@]12C", "note": "[Ciclesonide]", "values": [{"measurement": "glomerular separation", "setting": "[1]", "result": "1.7 ± 0.91"}, {"measurement": "glomerular width", "setting": "[2]", "result": "0.937 ± 0.0044"}, {"measurement": "fraction of imaged embryos annotated as normal kidney", "setting": "[3]", "result": 0.333}, {"measurement": "pronephric angle neck segment", "setting": "[4]", "result": "1.06 ± 0.066"}]}
{"compound": "CC1(C)O[C@@H]2C[C@H]3[C@@H]4CCC5=CC(=O)C=C[C@]5(C)[C@H]4[C@@H](O)C[C@]3(C)[C@]2(C(=O)CO)O1", "note": "[Desonide]", "values": [{"measurement": "glomerular separation", "setting": "[1]", "result": "1.63 ± 0.49"}, {"measurement": "glomerular width", "setting": "[2]", "result": "1.33 ± 0.024"}, {"measurement": "fraction of imaged embryos annotated as normal kidney", "setting": "[3]", "result": 0.167}, {"measurement": "pronephric angle neck segment", "setting": "[4]", "result": "1.04 ± 0.13"}]}
{"compound": "CN/C(=N\\CCSCc1nc[nH]c1C)NC#N", "note": "[Cimetidine]", "values": [{"measurement": "glomerular separation", "setting": "[1]", "result": "1.02 ± 0.34"}, {"measurement": "glomerular width", "setting": "[2]", "result": "1.051 ± 0.0067"}, {"measurement": "fraction of imaged embryos annotated as normal kidney", "setting": "[3]", "result": 0.917}, {"measurement": "pronephric angle neck segment", "setting": "[4]", "result": "0.926 ± 0.062"}]}
{"compound": "Nc1nc(CC(=O)Nc2ccc(CCNC[C@H](O)c3ccccc3)cc2)cs1", "note": "[Mirabegron]", "values": [{"measurement": "glomerular separation", "setting": "[1]", "result": "0.841 ± 0.26"}, {"measurement": "glomerular width", "setting": "[2]", "result": "1.04 ± 0.067"}, {"measurement": "fraction of imaged embryos annotated as normal kidney", "setting": "[3]", "result": 0.833}, {"measurement": "pronephric angle neck segment", "setting": "[4]", "result": "0.965 ± 0.014"}]}
{"compound": "NC[C@H]1CC[C@H](C(=O)O)CC1", "note": "[Tranexamic acid]", "values": [{"measurement": "glomerular separation", "setting": "[1]", "result": "0.901 ± 0.18"}, {"measurement": "glomerular width", "setting": "[2]", "result": "0.9771 ± 0.0082"}, {"measurement": "fraction of imaged embryos annotated as normal kidney", "setting": "[3]", "result": 1}, {"measurement": "pronephric angle neck segment", "setting": "[4]", "result": "1.05 ± 0.022"}]}
{"compound": "O=C1CCC(N2C(=O)c3ccccc3C2=O)C(=O)N1", "note": "(stereo unspecified) [Thalidomide]", "values": [{"measurement": "glomerular separation", "setting": "[1]", "result": "0.439 ± 0.097"}, {"measurement": "glomerular width", "setting": "[2]", "result": "1.21 ± 0.078"}, {"measurement": "fraction of imaged embryos annotated as normal kidney", "setting": "[3]", "result": 0.917}, {"measurement": "pronephric angle neck segment", "setting": "[4]", "result": "0.748 ± 0.037"}]}
{"compound": "c1ccc(C2CN3CCSC3=N2)cc1", "note": "(stereo unspecified) [Tetramisole hydrochloride]", "values": [{"measurement": "glomerular separation", "setting": "[1]", "result": "0.817 ± 0.29"}, {"measurement": "glomerular width", "setting": "[2]", "result": "1.05 ± 0.032"}, {"measurement": "fraction of imaged embryos annotated as normal kidney", "setting": "[3]", "result": 0.75}, {"measurement": "pronephric angle neck segment", "setting": "[4]", "result": "0.94 ± 0.035"}]}
{"compound": "OC(c1cc(C(F)(F)F)nc2c(C(F)(F)F)cccc12)C1CCCCN1", "note": "(stereo unspecified) [Mefloquine hydrochloride]", "values": [{"measurement": "glomerular separation", "setting": "[1]", "result": "1.17 ± 0.51"}, {"measurement": "glomerular width", "setting": "[2]", "result": "1.01 ± 0.019"}, {"measurement": "fraction of imaged embryos annotated as normal kidney", "setting": "[3]", "result": 0.667}, {"measurement": "pronephric angle neck segment", "setting": "[4]", "result": "1.017 ± 0.0068"}]}
{"compound": "CN[C@@H]1[C@@H](O[C@H]2O[C@H](CO)[C@@H](N)[C@H](O)[C@H]2O)OC2C[C@@H](N)[C@@H](O[C@H]3[C@H](O)[C@@H](O)[C@H](N)C[C@@H]3N)OC2[C@@H]1O", "note": "(stereo partly specified) [Apramycin]", "values": [{"measurement": "glomerular separation", "setting": "[1]", "result": "1.1 ± 0.44"}, {"measurement": "glomerular width", "setting": "[2]", "result": "0.977 ± 0.021"}, {"measurement": "fraction of imaged embryos annotated as normal kidney", "setting": "[3]", "result": 0.75}, {"measurement": "pronephric angle neck segment", "setting": "[4]", "result": "0.9506 ± 0.0069"}]}
